Test results taken from PubChem BioAssay (NCI).
This is part of a sample that, as a whole, favours compounds with a hit. Of some 83,000 tested, about 20% had one in any assay.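 Assay: single dose, 48 h. Readout: percent growth (0 = no net growth; negative = cell death). Active: <10.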 Active and inactive are the calls of the source.

Assays:
Assay in all cases: NCI-60 one-dose screen, 48 h (100 = growth as untreated, 0 = no growth, -100 = all killed)
NCI-H23 lung = details: 10 µM unless noted
NCI-H226 lung = details: 10 µM unless noted
NCI-H322M lung = details: 10 µM unless noted
HOP-62 NSCLC = details: 10 µM unless noted
NCI-H460 lung = details: 10 µM unless noted
NCI-H522 lung = details: 10 µM unless noted
A549/ATCC NSCLC = details: 10 µM unless noted
786-0 renal = details: 10 µM unless noted
COLO 205 colon = details: 10 µM unless noted
HOP-92 NSCLC = details: 10 µM

Measured: growth

Clc1ccc(N/N=c2/oc3ccccc3cc2-c2cc3ccccc3[nH]2)cc1
inactive: NCI-H23 lung 64.4% | NCI-H226 lung 77.7% | NCI-H322M lung 78.6% | HOP-62 NSCLC 75.9% | NCI-H460 lung 85.2% | NCI-H522 lung 77.1% | A549/ATCC NSCLC 76.2% | 786-0 renal 87.7% | COLO 205 colon 95.8%

Cc1[nH]c(C(=O)Nc2ccccc2OCc2cccc(C(=O)N3CCC[C@@H](N)C3)c2)c(Cl)c1Cl
active: NCI-H23 lung -80.6% | NCI-H226 lung -67.4% | NCI-H322M lung -94.3% | HOP-62 NSCLC -60.4% | NCI-H460 lung -73.7% | NCI-H522 lung -66.5% | A549/ATCC NSCLC -77% | 786-0 renal -72.6% | COLO 205 colon -64%

O=C(CN1CCN(c2cc(=O)n(-c3ccccc3)c3ccccc23)CC1)Nc1nc(-c2ccccc2)cs1
inactive: NCI-H23 lung 60.8% | NCI-H226 lung 48.2% | NCI-H322M lung 89.4% | HOP-62 NSCLC 66.4% | NCI-H460 lung 32.2% | NCI-H522 lung 66.5% | A549/ATCC NSCLC 56.2% | 786-0 renal 89.3% | COLO 205 colon 60.1%

N#Cc1cccc(/C(N)=N/C(N)=N/c2nc3ccccc3s2)c1
active: NCI-H522 lung 3.75%
inactive: NCI-H23 lung 27.7% | NCI-H226 lung 72% | NCI-H322M lung 48.5% | HOP-62 NSCLC 45% | NCI-H460 lung 22% | A549/ATCC NSCLC 60.8% | 786-0 renal 46% | COLO 205 colon 17.4%

CNc1ncc2cc(-c3ccc(-c4ncccc4F)cc3Cl)c(=O)n(CC3OCC(N)CO3)c2n1 (configuration not stated)
inactive: NCI-H23 lung 78.4% | NCI-H226 lung 64.3% | NCI-H322M lung 79.5% | HOP-62 NSCLC 47.1% | NCI-H460 lung 102% | NCI-H522 lung 75.7% | A549/ATCC NSCLC 57.1% | 786-0 renal 56.9% | COLO 205 colon 46.4%

CNC1CCc2c(sc(NC(=O)c3ccc(C(C)(C)C)cc3)c2C(N)=O)C1 (configuration not stated)
inactive: NCI-H23 lung 74.3% | NCI-H226 lung 77.3% | NCI-H322M lung 66.4% | HOP-62 NSCLC 38.4% | NCI-H522 lung 61.6% | A549/ATCC NSCLC 31% | 786-0 renal 24.9%
active: NCI-H460 lung 2.17% | COLO 205 colon -47.1%

CCc1cccc2c3c(sc12)C(c1ccc(Cl)cc1)C(C#N)=C(/N=C/c1ccc(Cl)cc1)O3 (configuration not stated)
inactive: NCI-H23 lung 17.1% | NCI-H322M lung 37.3% | HOP-62 NSCLC 37% | NCI-H522 lung 10.8% | A549/ATCC NSCLC 33.8% | 786-0 renal 39.5% | COLO 205 colon 16.7%
active: NCI-H460 lung 7.17%

Cc1ccc(-c2nn(-c3ccccc3)cc2/C=C/C(=O)c2ccc(NC(=O)CCCCCCC(=O)NO)cc2)cc1
inactive: NCI-H23 lung 93.6% | NCI-H322M lung 83.9% | HOP-62 NSCLC 86.4% | NCI-H460 lung 68.1% | HOP-92 NSCLC 96.4% | NCI-H522 lung 40.4% | A549/ATCC NSCLC 76.9% | 786-0 renal 56.8% | COLO 205 colon 96.2%

CC(c1ccccc1)N1CSc2nc3ncncc3n2C1 (configuration not stated)
inactive: NCI-H23 lung 24.1% | NCI-H322M lung 40.9% | HOP-62 NSCLC 26.9% | NCI-H460 lung 51.2% | HOP-92 NSCLC 65.5% | NCI-H522 lung 38.2% | A549/ATCC NSCLC 72% | 786-0 renal 29.6% | COLO 205 colon 32.8%

CNC(=O)c1cc(Oc2ccc3nc(NC(=O)c4cc(N5CCOCC5)cc(C(F)(F)F)c4)sc3c2)ccn1
inactive: NCI-H23 lung 88.2% | NCI-H226 lung 85.4% | NCI-H322M lung 89.4% | HOP-62 NSCLC 89.3% | NCI-H460 lung 67.5% | NCI-H522 lung 81.6% | A549/ATCC NSCLC 68.5% | 786-0 renal 80.3% | COLO 205 colon 94%

Nc1cc(F)ccc1NC(=O)c1ccc(NC(=O)C/C=C/c2cccnc2)cc1
inactive: NCI-H23 lung 62.5% | NCI-H322M lung 67% | HOP-62 NSCLC 48.7% | NCI-H460 lung 56.8% | HOP-92 NSCLC 25.2% | NCI-H522 lung 15.2% | A549/ATCC NSCLC 55.9% | 786-0 renal 72.6% | COLO 205 colon 21.2%

COc1ccc2[nH]cc(/C=N/Nc3nc4ccccc4s3)c2c1
inactive: NCI-H23 lung 67.6% | NCI-H226 lung 75.6% | NCI-H322M lung 79.2% | HOP-62 NSCLC 62.9% | NCI-H460 lung 32.1% | NCI-H522 lung 28.5% | A549/ATCC NSCLC 52.4% | 786-0 renal 52.9% | COLO 205 colon 80.4%

CC1=CC(=O)C2=C(C)CC(OC(=O)CCc3ccccc3)[C@@H]3[C@H](OC(=O)[C@@H]3C)[C@@H]12 (some centres not stated)
inactive: NCI-H23 lung 95.4% | NCI-H322M lung 96.8% | HOP-62 NSCLC 102% | NCI-H460 lung 103% | HOP-92 NSCLC 92.6% | NCI-H522 lung 77.4% | A549/ATCC NSCLC 89% | 786-0 renal 92.6% | COLO 205 colon 95.2%

COC[C@]12CCC(C)(C)C[C@H]1C1=CC[C@@H]3[C@@]4(C)CCCNC(C)(C)[C@@H]4CC[C@@]3(C)[C@]1(C)CC2
active: NCI-H23 lung -83.9% | NCI-H322M lung -50.5% | NCI-H460 lung -69% | HOP-92 NSCLC -3.83% | 786-0 renal -83.1% | COLO 205 colon -59.6%
inactive: HOP-62 NSCLC 46.6% | A549/ATCC NSCLC 10.1%

C#C[C@]1(O)CC[C@H]2[C@@H]3CC=C4c5sc(-c6ccc7c(c6)OCO7)nc5CC[C@]4(C)[C@H]3CC[C@@]21C
inactive: NCI-H322M lung 37.1% | HOP-62 NSCLC 11.2% | COLO 205 colon 51.9%
active: NCI-H23 lung 6.36% | NCI-H460 lung -26.2% | NCI-H522 lung 2.16% | A549/ATCC NSCLC 6.31% | 786-0 renal -28.9%

NC(N)=Nc1ccc(Nc2cccc(Oc3ccc(Cl)c(C(F)(F)F)c3)c2)cn1
inactive: NCI-H23 lung 32% | NCI-H226 lung 36.5% | NCI-H322M lung 52.9% | HOP-62 NSCLC 17.4% | NCI-H522 lung 18% | A549/ATCC NSCLC 19.9% | 786-0 renal 54.3%
active: NCI-H460 lung -71.3% | COLO 205 colon -48.7%

N#Cc1cccc(CN2CCC3=C(C2)C(=O)N(Cc2ccc(Cl)cc2)C2=NCCN23)c1
active: COLO 205 colon -41%
inactive: NCI-H23 lung 30.8% | NCI-H322M lung 50.8% | HOP-62 NSCLC 31.8% | NCI-H460 lung 15% | HOP-92 NSCLC 29% | NCI-H522 lung 23.1% | A549/ATCC NSCLC 27.2% | 786-0 renal 44.7%

Cc1cc(S(=O)(=O)N(C)C)cc(NCC(=O)NC(=O)NCC(C)C)c1C
inactive: NCI-H23 lung 94.5% | NCI-H322M lung 100% | HOP-62 NSCLC 78.6% | NCI-H460 lung 109% | HOP-92 NSCLC 84.5% | A549/ATCC NSCLC 88% | 786-0 renal 91.1% | COLO 205 colon 109%

COc1cc2nc(Cl)nc(Nc3cccc(C4=Nc5c(N)nc(N)nc5NC(c5ccc6c(c5)OCO6)C4)c3)c2cc1OC (configuration not stated)
inactive: NCI-H23 lung 78.7% | NCI-H322M lung 83.4% | HOP-62 NSCLC 40.7% | NCI-H460 lung 55.5% | NCI-H522 lung 74.1% | A549/ATCC NSCLC 86.1% | 786-0 renal 61.8% | COLO 205 colon 89.1%

Cc1ccc(-c2nnc(SCc3ccc(O)c4ncccc34)o2)cc1
active: NCI-H460 lung 2.77%
inactive: NCI-H23 lung 27.9% | NCI-H322M lung 26.3% | HOP-62 NSCLC 19.7% | HOP-92 NSCLC 10.4% | NCI-H522 lung 26.6% | A549/ATCC NSCLC 24.7% | 786-0 renal 24.5% | COLO 205 colon 88.2%

COc1cc2oc(-c3cccc(C(=O)N[C@@H](CC(C)C)C(=O)OC(C)(C)C)c3)cc(=O)c2c(OC)c1OC
inactive: NCI-H23 lung 60.6% | NCI-H226 lung 72.6% | NCI-H322M lung 90.4% | HOP-62 NSCLC 43.4% | NCI-H460 lung 37.8% | NCI-H522 lung 83.1% | A549/ATCC NSCLC 76% | 786-0 renal 67.9% | COLO 205 colon 92.8%

Cn1cc(-c2nc(N)nnc2-c2c[nH]c3ccc(Br)cc23)c2cc(Br)ccc21
inactive: NCI-H23 lung 48.7% | NCI-H322M lung 68.4% | HOP-62 NSCLC 59.6% | NCI-H460 lung 17.3% | NCI-H522 lung 11.6% | A549/ATCC NSCLC 49.7% | 786-0 renal 51.1% | COLO 205 colon 36.3%

COc1ccc([C@@H]2c3[nH]c4ccccc4c3C[C@H]3C(=O)N(C4CCN(CC5CCCCC5)CC4)CC(=O)N23)c(OC)c1
inactive: NCI-H23 lung 93.3% | NCI-H322M lung 90.3% | HOP-62 NSCLC 72.9% | NCI-H460 lung 82.5% | HOP-92 NSCLC 51.3% | NCI-H522 lung 85.2% | A549/ATCC NSCLC 72.2% | 786-0 renal 70.5% | COLO 205 colon 51.2%

O=C(NNc1nc2cc(F)ccc2n2cccc12)c1ccncn1
active: NCI-H460 lung 9.08% | NCI-H522 lung -6.6%
inactive: NCI-H23 lung 30% | NCI-H322M lung 31.7% | HOP-62 NSCLC 20.5% | A549/ATCC NSCLC 14.7% | 786-0 renal 11% | COLO 205 colon 10.3%

CNC(=O)c1cc(Oc2ccc3nc(NC(=O)c4ccc(N5CCOCC5)c(C(F)(F)F)c4)sc3c2)ccn1
inactive: NCI-H23 lung 78.9% | NCI-H322M lung 91.7% | HOP-62 NSCLC 90.5% | NCI-H460 lung 68.8% | NCI-H522 lung 77.9% | A549/ATCC NSCLC 80.5% | 786-0 renal 47.1% | COLO 205 colon 102%

O=C1C(c2ccccc2)=C(N2CCc3ccccc32)OC1(Cl)Cl
active: COLO 205 colon -8.41%
inactive: NCI-H23 lung 60.1% | NCI-H226 lung 89.2% | NCI-H322M lung 86.3% | HOP-62 NSCLC 98.1% | NCI-H460 lung 88.2% | NCI-H522 lung 75.3% | A549/ATCC NSCLC 85% | 786-0 renal 60.1%

COc1c(N2CC3CCCNC3C2)c(F)cc2c(=O)c(C(=O)N/N=C/c3ccc(F)cc3)cn(C3CC3)c12 (configuration not stated)
inactive: NCI-H23 lung 87.9% | NCI-H322M lung 93.3% | HOP-62 NSCLC 98.9% | NCI-H460 lung 97.6% | HOP-92 NSCLC 50.2% | NCI-H522 lung 94.1% | A549/ATCC NSCLC 91.5% | 786-0 renal 69.2% | COLO 205 colon 96.3%

COc1cc(-c2nc(SC(C)C)n(C(C)C)c(=O)c2C#N)ccc1OCc1ccccc1
inactive: NCI-H23 lung 85% | NCI-H226 lung 87.4% | NCI-H322M lung 64.9% | HOP-62 NSCLC 79% | NCI-H460 lung 21% | NCI-H522 lung 84% | A549/ATCC NSCLC 36.7% | 786-0 renal 34.4% | COLO 205 colon 34.5%

O=C(O)c1cn(C2CC2)c2cc(N3CCN(C(=O)CN4C(=O)CSC4=O)CC3)c(F)cc2c1=O
inactive: NCI-H23 lung 103% | NCI-H322M lung 101% | HOP-62 NSCLC 75.8% | NCI-H460 lung 107% | HOP-92 NSCLC 104% | A549/ATCC NSCLC 93.5% | 786-0 renal 94.1% | COLO 205 colon 113%
